# EBNA-1 inhibitor: EBNA-1 DNA-binding inhibitors, primary screen, biochemical, fluorescence polarization. 0.34% of 300,000 active. AID 1950, 2009. inhibition, % at 14.8 µM; in the data active = inhibition above about 28%
# ZTA counter: counter-screen for EBNA-1 inhibitors: inhibitors of Epstein-Barr virus ZTA. P03206. ZTA-DNA binding, fluorescence polarization. inhibition, % at 11 µM. 0.15% of 320,000 active. AID 2234; in the data active = inhibition above about 33%
# Target sequence (P03206 whole entry, looked up): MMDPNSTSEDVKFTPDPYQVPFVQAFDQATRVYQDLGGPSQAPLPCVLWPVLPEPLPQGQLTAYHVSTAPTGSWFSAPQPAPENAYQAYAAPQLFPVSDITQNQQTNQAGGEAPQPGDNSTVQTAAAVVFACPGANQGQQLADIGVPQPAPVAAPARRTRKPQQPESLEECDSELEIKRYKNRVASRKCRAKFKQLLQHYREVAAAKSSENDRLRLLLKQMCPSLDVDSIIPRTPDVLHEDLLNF
# TPT1 inhibitor: Candida albicans TPT1 enzyme inhibitors, primary screen, biochemical, fluorescence polarization; tRNA 2'-phosphotransferase TPT1 (Candida albicans SC5314); recombinant caTPT1, FP RNA substrate dephosphorylation; inhibition, % at 5 µM; 0.81% of 300,000 active; AID 1962, 2009;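 active = inhibition above the mean of all tested compounds plus 3 SD, set per screening campaign, cut at about 24% in these data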;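 also: plate controls were DMSO alone for no effect and ferristatin control at 100 nM for full effect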
# Rpn11 block: Rpn11 (PSMD14) deubiquitinase inhibitors, primary screen, biochemical, fluorescence polarization, uHTS; human 26S proteasome, Ub4-pepOG fluorescence polarization; 20S core pre-blocked with epoxomicin; inhibition, % at 20 µM; 0.59% of 360,000 active; 26S proteasome non-ATPase regulatory subunit 14 (Homo sapiens), O00487;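 active = inhibition at 20 µM, scaled to each plate's controls, above about 33%, limit read from the data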
# dFosB activator: activators of delta FosB homodimer, primary screen, biochemical, fluorescence polarization, TAMRA-CDK5 oligo, single point; 0.99% of 340,000 active; Protein FosB (Mus musculus), P13346; purified delta FosB; percent of positive-control signal above neutral wells; activation, % at 25 µM;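 active = mean activation above about 17%, with every replicate also reaching it, limit read from the data, passing the limit was not always enough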
# NR3A LBD binder: binders of NR3A ligand-binding domain, primary screen, biophysical, differential scanning fluorimetry, uHTS; Glutamate receptor ionotropic, NMDA 3A (GRIN3A) ligand-binding domain; NR3A LBD differential scanning fluorimetry, Tm shift; 0% = protein alone, 100% = glycine-bound protein; Tm shift relative to glycine control, % at 25 µM; 2.5% of 340,000 active; AID 1259313, 2017;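 active = melting temperature shift of at least 10% of the positive control shift, at one fixed dose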
# The depositor's hits bear a star; . = not tested or not shown. Most compounds without a hit are left out; they make up all but 4.5% or so of the library.
SMILES,EBNA-1 inhibitor,ZTA counter,TPT1 inhibitor,Rpn11 block,dFosB activator,NR3A LBD binder
COc1ccccc1CNC(=O)C(=O)Nc1ccc(C(=O)N2CCC(C)CC2)cc1,6,15,2,0,-12,0
O=C(Nc1ccc(OC(F)F)c(Cl)c1)Nc1ccc2c(c1)OCO2,8,10,-6,-2,2,35*
CC(C)C(=O)Nc1ccc(-c2nnc(-c3ccccc3)o2)cc1,.,.,.,9,-90,-6
CSc1ccccc1OCc1cc(C(=O)NCCN2CCCc3ccccc32)no1,3,18,10,1,-12,12*
O=C(OCc1cncs1)c1ccccc1,3,3,1,4,3,-6
COC(=O)c1ccc(NS(=O)(=O)c2cccc3cccnc23)cc1,-2,-9,0,-3,1,-2
CC(C)C(=O)Nc1cccc(C(=O)Nc2ccc(S(=O)(=O)N3CCOCC3)cc2)c1,4,13,1,-7,-3,1
COC(=O)c1ccc(NC(=O)CN2CCOCC2)cc1,-9,-1,-2,-3,8,13*
O=C(Nc1cccc(Cl)c1)Nc1csc([N+](=O)[O-])c1,0,-6,-3,-2,-2,31*
Cc1ccccc1-c1cnc(C(O)c2ccc(Cl)cc2)[nH]1 (stereo unspecified),.,.,.,-3,.,.
Cc1ccc(S(=O)(=O)N2CCN(Cc3ccccc3C(F)(F)F)CC2)cc1,-5,3,-4,2,2,20*
Oc1ccc(Cl)cc1-c1cc(-c2ccccc2)n[nH]1,-6,-5,-1,-15,14,25*
Cc1ccc(-n2c(COc3c(C)cccc3C)nnc2SCC(=O)Nc2nccs2)cc1,13,12,-2,-6,21*,2
CCn1cc(/C=C(\NC(=O)c2ccc(OC)cc2)C(=O)N2CCOCC2)c2ccccc21,-8,-9,1,-4,-15,2
CCC(=O)NC(=S)Nc1ccc(NC(=O)c2ccc(OC)cc2)cc1,17,11,2,-3,11,-4
Cc1ccc(C(C(=O)NC2CCCCC2)N(C(=O)Cc2c[nH]c3ccccc23)c2ccccc2)o1 (stereo unspecified),6,-1,1,2,-11,-7
COC(=O)c1ccc(NC(=S)NCCc2cccc(C)c2)cc1,-1,-23,-2,8,-2,24*
NC(Cc1ccc(F)cc1)c1csc(Nc2ccc(C(F)(F)F)cn2)n1 (stereo unspecified),.,.,.,-1,.,.
O=C(Nc1ccc(/C=C/c2nc3ccccc3o2)cc1)c1c(F)cccc1F,10,1,4,1,9,20*
CNNC(=S)Nc1cccc(C(F)(F)F)c1,18,0,-2,-3,.,-1
O=C(NC1=NCCS1)c1sc2cc(Cl)cc(Cl)c2c1Cl,-3,8,1,2,-4,20*
O=C(O)CCCC(=O)Nc1ccccc1C(=O)N1CCOCC1,11,14,-3,-5,4,-4
COc1cc(NS(=O)(=O)c2c(C)[nH]c(C)c2C(=O)N2CCCC2)cc(OC)c1OC,4,0,-2,-7,-8,0
COc1cc(C=c2c3ccccc3n3c2cc(-c2ccccc2)[n+]3C)cc(OC)c1OC,.,.,.,13,-6,-4
COc1ccc(CCNC(=O)CC(=O)N/N=C/c2ccc(C(=O)O)cc2)cc1OC,-7,-28,2,4,-5,-1
CC(=O)Nc1ccc2ccccc2c1,-13,4,-4,-8,2,0
Cc1ccc(NC(=O)Cn2nnc(C(=O)NCc3cccs3)c2N)cc1,6,5,-1,6,15,-1

# Source: PubChem
